Drawing on PubChem BioAssay AID504334 (NMMLSC, 2011), this text covers percent response vs DMSO for 39 molecules.

A number with no mark means an inactive call.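 How the source made its calls: active means response relative to DMSO over 150%; inconclusive means yeast strain with under 70 recorded events; inactive means the rest.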

The nature of this test: yeast AGP1-GFP fluorescence change, single-dose confirmation – cell-based, flow cytometry, S. cerevisiae, cherry pick set 3 (AID 504334).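 Further: median GFP fluorescence per well by flow cytometry over the all cells gate; ratio of sample to mean DMSO control signal so DMSO = 100% not 0%.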 Particulars: S. cerevisiae AGP1-GFP strain, 3 h, at 10 µM, stronger effect = higher value. For orientation: Flow cytometry measures light scatter and fluorescence of single cells or particles in a stream.
`CNc1nc(C)c([N+](=O)[O-])c(Nc2ccc(OC)cc2)n1`: the percent response vs DMSO is 99.4%.

`O=C(O)c1ccc2cccnc2c1O`: the percent response vs DMSO is 99.8%.

Take `O=C(N/N=C/c1ccccc1O)c1cccc2ccccc12`: the percent response vs DMSO is 99.8%.

For `C/C(=C\C(=O)c1ccccc1)Nc1cccc(O)c1`, the percent response vs DMSO was 97.1%.

In the case of `COc1ccccc1-c1cc(C(F)(F)F)nc(S(=O)(=O)CCCC(=O)O)n1`, the percent response vs DMSO is 110%.

Regarding `Nc1cccc2c1C(=O)c1ccc(Cl)cc1C2=O`, the percent response vs DMSO is 102%.

Regarding `COc1ccc(NC(=O)ON=C2c3ccccc3-c3ccccc32)cc1`, the percent response vs DMSO was 98.1%.

Regarding `Cc1cc(C)c(NC(=O)CC(=O)c2ccccc2)c(Cl)c1`, the percent response vs DMSO is 99.4%.

Regarding `CSc1nc(Nc2ccc(Cl)cc2)c(C#N)c(=O)[nH]1`, the percent response vs DMSO was 98.4%.

As to `COCCCNc1nc(N)c([N+](=O)[O-])c(Nc2cc(OC)ccc2OC)n1`, the percent response vs DMSO is 100%.

As for `C[n+]1cccc2cccc([O-])c21`, the percent response vs DMSO was 98.8%.

As for `COCCNc1nc(N)c([N+](=O)[O-])c(Nc2ccc(F)cc2)n1`, the percent response vs DMSO was 101%.

`O=C(O)CCCCCNc1ncnc2ccc(Br)cc12`: the percent response vs DMSO was 101%.

Consider `Cc1cccc(Nc2cc(=O)[nH]c(=O)[nH]2)c1C`, for which the percent response vs DMSO was 99.4%.

`COc1ccc(OC)c2c(=O)cc(C(=O)O)[nH]c12`: the percent response vs DMSO is 102%.

For the molecule `C/C(=N\NC(=O)c1ccccc1)c1ccccc1F`, the percent response vs DMSO was 105%.

For `CSc1ccccc1OCc1cc(C(=O)N2CCN(C)C(c3ccccc3)C2)no1` (centres undefined), the percent response vs DMSO was 101%.

As to `COc1ccc(OC)c(Nc2nc(NCCC(C)C)nc(N)c2[N+](=O)[O-])c1`, the percent response vs DMSO is 98.4%.

Turning to `Cc1ccc(-c2cc(C(F)F)nc(S(C)(=O)=O)n2)cc1`, the percent response vs DMSO was 110%.

Regarding `CCc1sc(C(=O)Nc2nc(-c3ccccn3)cs2)cc1C`, the percent response vs DMSO was 111%.

As for `C/C(=N\NC(=O)c1cccc2ccccc12)c1cccnc1`, the percent response vs DMSO is 99.4%.

Take `O=C(Nc1nc(-c2ccccn2)cs1)c1ccccc1-n1cnnn1`: the percent response vs DMSO was 100%.

As for `Cc1ccc2c(Cl)cc(Cl)c(OCC(=O)O)c2n1`, the percent response vs DMSO was 109%.

`C=CCNc1nc(N)c([N+](=O)[O-])c(Nc2cccc(Cl)c2)n1`: the percent response vs DMSO is 92.1%.

As for `Cc1ccc(C(=O)/C=C/Nc2cccc(O)c2)cc1`, the percent response vs DMSO is 96.8%.

On to `Cn1cccc1C(=O)Nc1nc(-c2ccccn2)cs1`, for which the percent response vs DMSO was 99.1%.

In the case of `C/C(=C\C(=O)c1ccc(C)cc1)Nc1cccc(O)c1`, the percent response vs DMSO is 101%.

On to `Cc1ccc2c(C)ccc(O)c2n1`, for which the percent response vs DMSO was 102%.

For `CCCC(=O)Nn1cnc2c(c1=O)C1(CCCCC1)Cc1ccccc1-2`, the percent response vs DMSO was 102%.

`CC1=CN2C(=N)/C(=C/c3ccc(C)o3)C(=O)N=C2S1`: the percent response vs DMSO is 98.1%.

Take `Cc1nc(Nc2ccc(Cl)cc2)c(C#N)c(=O)[nH]1`: the percent response vs DMSO is 101%.

On to `C=CCNc1nc(N)c([N+](=O)[O-])c(Nc2ccccc2OC)n1`, for which the percent response vs DMSO is 95.4%.

Regarding `O=c1cc(C(F)(F)F)[nH]c2c(OC(F)(F)F)cccc12`, the percent response vs DMSO is 99.4%.

With `Cc1ccc(Nc2cc(=O)[nH]c(=O)[nH]2)cc1C`, the percent response vs DMSO was 95.8%.

For `Cc1ccc(C)c(Nc2ncnc(N)c2[N+](=O)[O-])c1`, the percent response vs DMSO is 102%.

Consider `CCC(C)Nc1nc(N)c([N+](=O)[O-])c(Nc2cc(OC)ccc2OC)n1` (centres undefined), for which the percent response vs DMSO was 98.8%.

As for `CCC(=O)Nn1cnc2c(c1=O)C1(CCCCC1)Cc1ccccc1-2`, the percent response vs DMSO is 102%.

For the molecule `Cc1cccc(Nc2cc(=O)[nH]c(=O)[nH]2)c1`, the percent response vs DMSO was 96.8%.

For `COc1ccccc1OCc1cc(C(=O)N2CCN(C)C(c3ccccc3)C2)no1` (centres undefined), the percent response vs DMSO is 98.8%.
